Reference: PubChem BioAssay (NCI)
This is part of a sample that, as a whole, favours compounds with a hit. Of some 83,000 tested, about 20% had one in any assay.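 Interpretation: 100, growth as untreated; towards 0, rising growth inhibition; 0, no net growth; 0 to -100, cell death. Compounds scoring below 10 were considered active.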 Values without a mark were called inactive. The source made the active and inactive calls.

What was measured:
Test in all cases: NCI-60 one-dose screen, 48 h (100 = growth as untreated, 0 = no growth, -100 = all killed)
Settings in all cases: 10 µM unless noted
[1] = test system: SR leukemia
[2] = test system: RPMI-8226 leukemia
[3] = test system: OVCAR-8 ovarian
[4] = test system: OVCAR-5 ovarian
[5] = test system: OVCAR-4 ovarian
[6] = test system: SK-OV-3 ovarian
[7] = test system: IGROV1 ovarian
[8] = test system: OVCAR-3 ovarian
[9] = test system: NCI/ADR-RES ovarian
[10] = test system: HS 578T breast

Compound	growth [1]	growth [2]	growth [3]	growth [4]	growth [5]	growth [6]	growth [7]	growth [8]	growth [9]	growth [10]
CCCCCCCCCc1cc[n+](CC(=O)c2ccc([N+](=O)[O-])cc2)cc1	-14.3% (active)	-25.8% (active)	11.7%	18.9%	19.8%	50%	26.6%	3.13% (active)	66.3%	–
O=C(/C=C\c1ccc(NCc2ccc(C(=O)O)cc2)cc1)CCl	-12.1% (active)	60.4%	66.9%	114%	90.6%	106%	90.4%	72.4%	100%	–
COc1ccc(Oc2[nH]n(C3=Nc4ccccc4Sc4ccccc43)c(=O)c2C#N)cc1	130%	91.2%	96.2%	116%	112%	95.5%	91.6%	91.8%	87%	–
CC(=O)c1ccc2c(c1)c1ccccc1n2C	77.9%	93.2%	95.4%	108%	115%	96.5%	87.6%	108%	91.2%	–
CCCCS(=O)(=O)c1cc(Nc2ccc(O)c3c2C(=O)c2ccccc2C3=O)ccc1C	58.6%	80.9%	86.6%	78.5%	78.9%	87.8%	81.8%	46.4%	82.2%	–
CCOC(=O)C1CCCN1C(=O)C1(NC(C)=O)CCCC1 (stereo not drawn)	102%	95.7%	103%	96.4%	105%	104%	96.8%	103%	103%	–
COC(=O)c1ccc2[nH]c(O)c(C(=Nc3ccc(N(C)C(=O)CN4CCN(C)CC4)cc3)c3ccc([N+](=O)[O-])cc3)c2c1	5.48% (active)	31%	37%	94.3%	46.9%	22.5%	19.1%	53.6%	104%	27.6%
O=C(c1ccccc1)c1ccccc1-c1ccccc1	19.2%	13.6%	36.7%	52.6%	83.3%	23.5%	41.7%	13.3%	-23.7% (active)	-6.36% (active)
O=C(/C=C/c1ccc(Cl)cc1)c1ccc(Cl)cc1	9.81% (active)	13.7%	106%	104%	106%	104%	88.1%	89.7%	99.3%	–
CC#Cc1nc(Nc2cc(C)[nH]n2)c2ccccc2n1	-5.19% [100 µM] (active)	-21.3% [100 µM] (active)	13.8% [100 µM]	29.4% [100 µM]	20% [100 µM]	29.4% [100 µM]	-46.7% [100 µM] (active)	-59% [100 µM] (active)	20.3% [100 µM]	–
N=C(N)N=Nc1ccc(NN=C(N)N)cc1	108%	95.8%	94.4%	78.7%	100%	24%	99.8%	108%	110%	–
O=C(O)CS(=O)c1ccc(Cl)cc1 (stereo not drawn)	84.9%	116%	99%	95.5%	114%	107%	115%	115%	109%	–
O=CN/N=C/c1ccc(Cl)c([N+](=O)[O-])c1	39.9%	15.6%	18.1%	31%	49.6%	46.9%	16.9%	18.1%	107%	–
CC(=O)OCC(=O)[C@@]1(O)[C@H](C)C[C@H]2[C@@H]3C=C(C)C4=Cc5c(cnn5-c5ccc(F)cc5)C[C@]4(C)[C@H]3[C@@H](O)C[C@@]21C	0.104% (active)	-16.8% (active)	32.7%	16.9%	38.8%	23.9%	16%	-20% (active)	18.6%	–
CCCCCCN(CCCCCC)CCC(=O)Nc1ccc(S(=O)(=O)c2ccc(NC(=O)CCN(CCCCCC)CCCCCC)cc2)cc1	7.85% (active)	60.7%	90.8%	82.9%	77.6%	84.2%	84.3%	80.7%	83.8%	–
C=CN(C)S(C)(=O)=O	14.2%	16.8%	34.8%	90.9%	70.4%	13.8%	51.5%	-14.1% (active)	20.1%	–
CCC(C)C1NC(=O)C(CC(C)C)NC(=O)C(C)NC(=O)C(C(C)C)NC(=O)C(CCCCN)NC(=O)C(CC(C)C)NC(=O)C(C(C)C)NC(=O)[C@H](C)NC(=O)C(C(C)CC)NC(=O)C(CCCN=C(N)N)NC(=O)C(CCCCN)NC(=O)C(CCCN=C(N)N)NC(=O)C(CCCCN)NC(=O)C([C@H](C)CC)NC(=O)C(CCCCN)NC1=O (stereo partly drawn)	2.37% (active)	-35.5% (active)	11.7%	52.6%	18.4%	10.4%	12.4%	8.18% (active)	29.3%	38.9%
CCOC1=C(Cl)C(=O)C(OCC)=C(Cl)C1=O	87.7%	105%	104%	110%	105%	93.5%	99.1%	105%	100%	–
CC1(C)NC(=S)NC1=O	93.1%	101%	106%	108%	103%	98.6%	116%	112%	104%	–
N=C(N)N=Nc1ccc(NN=C(N)N)c2ccccc12	109%	110%	96.2%	108%	106%	88.1%	107%	127%	110%	–
CCCCCCC(C)N(CC(C)(C)O)C(=O)c1ccc([N+](=O)[O-])cc1 (stereo not drawn)	89.5%	96%	101%	106%	108%	96.3%	88.1%	113%	85.7%	–
CC(C)(CNC1CCCCC1)OC(=O)c1ccccc1	106%	106%	101%	114%	110%	106%	106%	102%	103%	–
CN1C(=O)C(=Cc2coc3ccc(Br)cc3c2=O)C(=O)N(C)C1=O	126%	108%	98.5%	114%	118%	96.3%	101%	105%	97.9%	–
CC(=O)Nc1ccc(S(=O)(=O)Cl)cc1	86.8%	100%	113%	109%	110%	106%	116%	112%	116%	–
O=C(CCC(=O)N(CCO)CCO)N(CCO)CCO	89.8%	101%	103%	105%	105%	99%	98.1%	97.5%	108%	–
CCCCCCNc1nc(N2CCOCC2)c2[nH]c(NCCCCCC)nc2n1	-29.2% (active)	-44.4% (active)	-67.7% (active)	-92% (active)	-88.9% (active)	-97.1% (active)	-55.4% (active)	-98.1% (active)	-98% (active)	–
CCCCN(CCC)CCCCCCCCCCN1CCCc2ccccc21	10.5%	-2.32% (active)	102%	108%	79.4%	81.4%	48.5%	53.7%	90.1%	–
COC(=O)c1cc(Nc2ccc(O)c3c2C(=O)c2c([N+](=O)[O-])ccc(O)c2C3=O)cc(C(=O)OC)c1	2.02% (active)	17.9%	65.1%	50.4%	80.5%	82.3%	85.9%	54.7%	71.2%	–
Oc1ccc2ccccc2c1/C=N\Nc1ccccn1	8.32% (active)	25.2%	14.5%	65.3%	8.67% (active)	19.8%	-4.78% (active)	5.04% (active)	0.917% (active)	–
CCOc1ccccc1/C=N\N=C(N/N=C/c1ccccc1OCC)N/N=C/c1ccccc1OCC	15.7%	18.8%	18.4%	13.9%	7.81% (active)	2.98% (active)	21%	-19.7% (active)	6.36% (active)	–
